# From PubChem BioAssay (NCI)
# This is part of a sample that, as a whole, favours compounds with a hit. Of some 79,000 tested, about 15% had one in any assay. Values without a mark were called inactive. The source made the active and inactive calls. Cut-off read from the data, not from the text of the source: active = growth inhibition above about 70%; inactive = the rest.
# Legend:
# [1] = NCI Yeast Anticancer Drug Screen. Data for the wt1 strain (AID 149);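 note: 0% = growth of vehicle-treated wt1 cultures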; settings: S. cerevisiae wt1 strain (SPY 50644) growth inhibition, hits give high values
# Outline: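 Measured: growth of wt1 yeast under compound versus vehicle treatment, reported as inhibition.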
# [2] = NCI Yeast Anticancer Drug Screen. Data for the rad50EPP+ strain (AID 151);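 note: 0% = growth of vehicle-treated control cultures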; settings: S. cerevisiae rad50 mutant strain, hits give high values
# Outline: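 Genetically defined yeast (rad50EPP+, DNA damage repair alteration) is grown with compound, and inhibition of growth is expressed relative to vehicle-treated controls.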
# [3] = NCI Yeast Anticancer Drug Screen. Data for the mgt1 strain (AID 153); settings: S. cerevisiae mgt1 mutant growth inhibition, hits give high values
# Outline: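 In the mgt1 strain, test compounds were added and growth inhibition was determined relative to vehicle-treated controls.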
# [4] = NCI Yeast Anticancer Drug Screen. Data for the rad50 strain (AID 155);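 note: 0% = growth of vehicle-only cultures of the same strain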; settings: S. cerevisiae rad50 strain growth inhibition, hits give high values
# Outline: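 Growth of the mutant yeast was measured after compound exposure and referenced to vehicle-treated cultures.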
# [5] = NCI Yeast Anticancer Drug Screen. Data for the mec2-1 strain (AID 157); settings: S. cerevisiae mec2-1 strain, hits give high values
# Outline: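 Each compound was tested on mec2-1 yeast, a strain altered in DNA damage repair or cell cycle control. Growth inhibition is reported relative to vehicle.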
# [6] = NCI Yeast Anticancer Drug Screen. Data for the rad14 strain (AID 159);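 note: 0% = growth of vehicle-treated control cultures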; settings: S. cerevisiae rad14 strain growth inhibition, hits give high values
# Outline: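 Here, inhibition of yeast growth was measured after compound exposure, using a strain with a genetic defect in DNA damage repair and vehicle-treated cultures as the reference.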
# [7] = NCI Yeast Anticancer Drug Screen. Data for the sgs1 mgt1 strain (AID 161);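 note: 0% = growth of cultures given vehicle only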; settings: S. cerevisiae sgs1 mgt1 strain, hits give high values
# Outline: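 Read-out: growth inhibition vs vehicle controls. Cells: mutant yeast strain deficient in DNA damage repair.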
# [8] = NCI Yeast Anticancer Drug Screen. Data for the CLN2oe strain (AID 163);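 note: 0% = growth of vehicle-only control cultures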; settings: S. cerevisiae CLN2oe strain, hits give high values
# Outline: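 First, the altered yeast strain was treated with each compound; second, its growth was measured; finally, inhibition was derived by comparison with vehicle controls.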
# [9] = NCI Yeast Anticancer Drug Screen. Data for the cln2 rad14 strain (AID 165);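 note: 0% = growth equal to vehicle treated cultures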; settings: S. cerevisiae cln2 rad14 strain, hits give high values
# Outline: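 Test compounds were added to cln2 rad14 yeast cultures; inhibition of growth was then determined by comparison with vehicle treatment.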
# [10] = NCI Yeast Anticancer Drug Screen. Data for the bub3 strain (AID 167); settings: S. cerevisiae bub3 mutant strain, hits give high values
# Outline: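 Whole-cell yeast assay. The mutant strain was incubated with compounds, and growth inhibition was determined by comparison with vehicle-treated cells.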
# [11] = NCI Yeast Anticancer Drug Screen. Data for the wt2 strain (AID 169);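 note: 0% = growth of vehicle-treated yeast cultures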; settings: S. cerevisiae wt2 strain growth inhibition, hits give high values
# Outline: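 The panel's yeast strains carry defined changes in DNA repair or cell cycle genes. Each strain is grown with compound, and growth loss is scored relative to vehicle.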
# [12] = NCI Yeast Anticancer Drug Screen. Data for the mlh1 strain (AID 171);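 note: 0% = growth of vehicle-treated control cultures of the same strain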; settings: S. cerevisiae mlh1 strain growth inhibition, hits give high values
# Outline: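 Inhibition values reflect reduced yeast growth in the presence of compound, referenced to vehicle controls, using a strain chosen for its alteration in DNA repair or cell cycle control.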
# [13] = NCI Yeast Anticancer Drug Screen. Data for the sgs1 strain (AID 173);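 note: 0% = growth of vehicle-only control cultures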; settings: S. cerevisiae sgs1 mutant, hits give high values
# Outline: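 Vehicle-treated cultures served as reference for growth inhibition of a yeast strain altered in DNA damage repair or cell cycle control after compound exposure.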
# [14] = NCI Yeast Anticancer Drug Screen. Data for the mlh1 rad18 strain (AID 175); settings: S. cerevisiae mlh1 rad18 strain growth inhibition, hits give high values
# Outline: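 Inhibition values reflect reduced growth of mutant yeast versus vehicle-treated controls following compound exposure; the mutations affect DNA damage repair.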
# [15] = NCI Yeast Anticancer Drug Screen. Data for the rad18 strain (AID 177); settings: S. cerevisiae rad18 mutant growth inhibition, hits give high values
# Outline: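 Steps: expose repair-mutant yeast to compound; measure growth; express as inhibition relative to vehicle control.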
# [16] = at 5.0 µM (retest, dose inferred, filed as 0.5)
# [17] = at 50.0 µM (retest, dose inferred, filed as 5.0)
compound,measurement,setting,value
CCN(CC)CCNC(=O)c1nn(-c2ccc(Cl)cc2)c2c1CCc1cc(OC)ccc1-2,growth inhibition,[1]; at 1.2 µM,10%
same,growth inhibition,[1]; at 3.7 µM,22%
same,growth inhibition,[1]; at 11.0 µM,25%
same,growth inhibition,[1]; at 33.0 µM,24%
same,growth inhibition,[1]; at 100.0 µM,58%
same,growth inhibition,[2]; at 1.2 µM,18%
same,growth inhibition,[2]; at 3.7 µM,32%
same,growth inhibition,[2]; at 11.0 µM,43%
same,growth inhibition,[2]; at 33.0 µM,44%
same,growth inhibition,[2]; at 100.0 µM,56%
same,growth inhibition,[3]; at 1.2 µM,12%
same,growth inhibition,[3]; at 3.7 µM,10%
same,growth inhibition,[3]; at 11.0 µM,8%
same,growth inhibition,[3]; at 33.0 µM,12%
same,growth inhibition,[3]; at 100.0 µM,81% (active)
same,growth inhibition,[4]; at 1.2 µM,6%
same,growth inhibition,[4]; at 3.7 µM,5%
same,growth inhibition,[4]; [16],1%
same,growth inhibition,[4]; at 11.0 µM,17%
same,growth inhibition,[4]; at 33.0 µM,59%
same,growth inhibition,[4]; [17],80% (active)
same,growth inhibition,[4]; at 50.0 µM,59.2%
same,growth inhibition,[4]; at 100.0 µM,95% (active)
same,growth inhibition,[5]; at 1.2 µM,-10%
same,growth inhibition,[5]; at 3.7 µM,-2%
same,growth inhibition,[5]; [16],-16%
same,growth inhibition,[5]; at 11.0 µM,4%
same,growth inhibition,[5]; at 33.0 µM,0%
same,growth inhibition,[5]; [17],54%
same,growth inhibition,[5]; at 50.0 µM,66.4%
same,growth inhibition,[5]; at 100.0 µM,73% (active)
same,growth inhibition,[6]; at 1.2 µM,-1%
same,growth inhibition,[6]; at 3.7 µM,2%
same,growth inhibition,[6]; at 11.0 µM,10%
same,growth inhibition,[6]; at 33.0 µM,24%
same,growth inhibition,[6]; at 100.0 µM,92% (active)
same,growth inhibition,[7]; [16],15%
same,growth inhibition,[7]; [17],80% (active)
same,growth inhibition,[7]; at 50.0 µM,67.5%
same,growth inhibition,[8]; at 1.2 µM,-12%
same,growth inhibition,[8]; at 3.7 µM,11%
same,growth inhibition,[8]; at 11.0 µM,6%
same,growth inhibition,[8]; at 33.0 µM,5%
same,growth inhibition,[8]; at 100.0 µM,80% (active)
same,growth inhibition,[9]; [16],2%
same,growth inhibition,[9]; [17],39%
same,growth inhibition,[9]; at 50.0 µM,28.8%
same,growth inhibition,[10]; at 1.2 µM,9%
same,growth inhibition,[10]; at 3.7 µM,9%
same,growth inhibition,[10]; [16],8%
same,growth inhibition,[10]; at 11.0 µM,10%
same,growth inhibition,[10]; at 33.0 µM,13%
same,growth inhibition,[10]; [17],77% (active)
same,growth inhibition,[10]; at 50.0 µM,58.7%
same,growth inhibition,[10]; at 100.0 µM,83% (active)
same,growth inhibition,[11]; at 1.2 µM,-11%
same,growth inhibition,[11]; at 3.7 µM,-1%
same,growth inhibition,[11]; at 11.0 µM,-8%
same,growth inhibition,[11]; at 33.0 µM,8%
same,growth inhibition,[11]; at 100.0 µM,96% (active)
same,growth inhibition,[12]; at 1.2 µM,13%
same,growth inhibition,[12]; at 3.7 µM,17%
same,growth inhibition,[12]; at 11.0 µM,10%
same,growth inhibition,[12]; at 33.0 µM,0%
same,growth inhibition,[12]; at 100.0 µM,87% (active)
same,growth inhibition,[13]; at 1.2 µM,3%
same,growth inhibition,[13]; at 3.7 µM,2%
same,growth inhibition,[13]; at 11.0 µM,8%
same,growth inhibition,[13]; at 33.0 µM,14%
same,growth inhibition,[13]; at 100.0 µM,90% (active)
same,growth inhibition,[14]; [16],-1%
same,growth inhibition,[14]; [17],81% (active)
same,growth inhibition,[15]; at 1.2 µM,-4%
same,growth inhibition,[15]; at 3.7 µM,4%
same,growth inhibition,[15]; at 11.0 µM,1%
same,growth inhibition,[15]; at 33.0 µM,18%
same,growth inhibition,[15]; at 100.0 µM,95% (active)
